Several values for one entry are separate records, joined by “and”; a condition that tells them apart may be missing. Equal entries are not always repeated. The whole screen tested about 75,000 compounds, of which about 5,700 (7.6%) were called active. About 7% were inconclusive and are not listed. The call rests on the fitted dose curve; in most records, active means well fitted inhibition curve with a large enough effect; inconclusive means small, poorly fitted or top-dose-only effect; inactive means no such curve, though single readings can be large or run the other way. This excerpt belongs to a sample that is enriched for actives.
biological target: 3-hydroxyacyl-CoA dehydrogenase type-2 (Homo sapiens) (UniProt Q99714); assay: qHTS Assay for Inhibitors of HSD17B4, hydroxysteroid (17-beta) dehydrogenase 4; conditions: recombinant HSD17B10, NADH fluorescence kinetic; series mostly up to 57.1 µM; activity change, negative = inhibition: at the top concentration;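 further: the protocol describes HADH2 (HSD17B10) and not the HSD17B4 of the title; nearly all actives have a fitted effect of over 70% in size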
Summary of the method: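 Enzyme plus compound, 15 min room temperature; substrate mix added (NAD+ 1 mM, beta-hydroxybutyryl-CoA 90 uM final); plates read kinetically for NADH fluorescence. HADH2 was His-tagged, E. coli-derived, 20 nM.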
On the % scale 0 is the no-effect control and ±100 the full control effect; potency means the concentration at half of the fitted maximal effect.

Structure (SMILES)	activity change, negative = inhibition	Potency
C=CCN1C(=O)C(O)(CC(=O)c2ccc(Cl)cc2)c2ccccc21 (centres undefined)	-9.85% (inactive)	
CCOc1ccc2nc(N3CCCN(C(=O)Nc4ccccc4C)CC3)c(C#N)cc2c1	3.29% (inactive)	
COc1ccc(N(Cc2cc3cc(OC)ccc3[nH]c2=O)S(C)(=O)=O)cc1	5.18% (inactive)	
Cc1ccc2nc(CC(=O)c3ccc4ccccc4c3)c(=O)[nH]c2c1	5.47% [at 11.4 µM] (inactive)	
COc1ccc(-n2nnc3c(=O)n(CC(=O)OCc4ccccc4)cnc32)cc1	1.02% (inactive)	
COCCCNC(=O)c1c(F)c(F)c(F)c(F)c1F	-7.25% (inactive)	
O=c1c2ccccc2oc2nc3n(c(=O)c12)CCCS3		25.1 µM (active)
CN(C)CCOC(=O)C(c1ccccc1)C1(O)CCCC1 (centres undefined)	3.1% (inactive)	
CN(C)CCCn1c2ccccc2c2cnccc21	7.17% [at 11.4 µM] (inactive)	
O=c1cccc(-c2ccc(Br)cc2)o1	-12% (inactive)	
C[C@@H]1O[C@@H](OC[C@H]2O[C@@H](Oc3c(-c4cccc(O)c4O)oc4cc(O)cc(O)c4c3=O)[C@H](O)[C@@H](O)[C@@H]2O)[C@H](O)[C@H](O)[C@H]1O	-17.4% (inactive)	
NC1(C(=O)OCc2ccccc2)CCCC1	-22.7% [at 11.4 µM] (inactive)	
Cc1cc(C)cc(N(C(C)C(=O)Nc2c(C)n(C)n(-c3ccccc3)c2=O)S(C)(=O)=O)c1 (centres undefined)	9.82% (inactive)	
CCCCN(C)C(=O)C1CCN(Cc2ccccn2)CC1	5.92% (inactive)	
O=C(NCc1ccco1)c1nc(-c2ccccc2)n(-c2ccccc2)n1	0.781% (inactive)	
Cc1ccc(Cn2ccc(NC(=O)C3C4CCC(C4)C3C(=O)O)n2)cc1 (centres undefined)	-2.8% (inactive)	
Cc1c(O)cc(O)c2c(=O)c(-c3ccc(O)cc3)coc12	1.02% (inactive)	
O=c1c(-c2ccc(F)cc2)nc2cnc(N3CCNCC3)nc2n1Cc1cccs1	13.7% (inactive)	
O=c1c(O)c(-c2ccc(O)cc2)oc2ccccc12		25.1 µM (active)
Cc1cc(C(F)(F)F)nn1CC(=O)N1CCCC1	7.74% (inactive)	
O=c1cc(CSc2ccc(Cl)cc2)nc(N2CCOCC2)[nH]1	3.58% (inactive)	
CCOC(=O)c1c(C)[nH]c(C(=O)COc2ccc3c(c2)OCO3)c1C	6.92% (inactive)	
CCOc1cc2[nH]c(=S)n(CCCN3CCCC3=O)c(=O)c2cc1OCC	-20.1% (inactive)	
CSC1=NCCN1C(=O)c1ccc(S(=O)(=O)N2CCOCC2)cc1	0.893% (inactive)	
O=C(NC1CCCCC1)C1CCCN(S(=O)(=O)c2cccs2)C1 (centres undefined)	5.88% (inactive)	

Structure (SMILES)	activity change, negative = inhibition	Potency
CO[C@@H]1COC(=O)C/C=C\[C@H](C)[C@@H](NS(=O)(=O)c2ccc(C)cc2)COC(=O)C/C=C\[C@@H]1C	2.45% [at 11.4 µM] (inactive) and 8.54% [at 11.4 µM] (inactive)	
c1ccc(-c2noc(-c3cccs3)n2)nc1	-5.02% (inactive)	
NCC(=O)[C@@H](O)[C@H](O)[C@H](O)CO	0.448% [at 11.4 µM] (inactive)	
CC(NC(=O)c1ccc(Cl)cc1)C(=O)N1CCCCC1 (centres undefined)	-7.28% (inactive)	
COc1ccc(C(=O)CSc2nnc(COc3ccccc3)n2Cc2ccco2)cc1	-21.4% (inactive)	
CCOC(=O)CSc1nnc(CNC(=O)c2cccs2)n1-c1cc(OC)ccc1OC	11.8% (inactive)	
O=C(NCc1cn2ccsc2n1)Nc1ccc(Cl)cc1	10.3% (inactive)	
CCOc1ccc(OCC)c(NC(=O)CSc2nnc(Cn3cnc4ccccc43)n2C)c1	4.22% (inactive)	
CN1CCCc2cc(C#N)c(=O)[nH]c21		15.8 µM (active)
COc1ccc2nc(NC(=O)c3ccc(Br)s3)sc2c1		31.6 µM (active)
Cc1ccc(S(=O)(=O)C(C#N)c2nc3ccccc3nc2N2CCCC2)cc1C (centres undefined)		31.6 µM (active)
c1nnc2c3c4c(sc3ncn12)CCC4	4% (inactive)	
Cc1nc2c(C(=O)NCc3ccc4c(c3)OCO4)c[nH]n2c(=O)c1Cc1ccccc1F		31.6 µM (active)
CC1(C)OC(C(O)(c2ccccc2)c2ccccc2)C(C(O)(c2ccccc2)c2ccccc2)O1 (centres undefined)	1.95% [at 11.4 µM] (inactive)	
CCOc1ccc(S(=O)(=O)n2ccnc2)c2ccccc12	-4.92% (inactive)	
Cc1ccc(N2C(=O)c3oc4ccccc4c(=O)c3C2c2cccnc2)nc1 (centres undefined)	5.96% (inactive)	
O=C(NCc1ccco1)c1cccn2c(=O)c3cc(Br)ccc3nc12		25.1 µM (active)
Cn1c(C(=O)NCCCN2CCCCC2)cc2sccc21	4.89% (inactive)	
Cc1cccn2c(=O)c3cc(C#N)c(=O)n(CCCN4CCOCC4)c3nc12		31.6 µM (active)
COC(=O)[C@@H]1C[C@@]2(O)[C@@H](O)[C@@H](O)[C@@H](O)C[C@H]2N1Cc1ccc(C)s1	15% (inactive)	
COCCNc1ncnc2ccc(-c3cccnc3)cc12		31.6 µM (active)
CC1CCCCN1CCCNC(=O)c1ccc(-n2c(=O)c(=O)[nH]c3ccccc32)cc1 (centres undefined)	5.61% (inactive)	
Cc1cccc(-c2cc(=O)c3cc(C)ccc3o2)c1		31.6 µM (active)
CCOc1ccc(NC(=O)Nc2cc(C)ccc2OC)cc1	-1.13% (inactive)	
COc1ccc(COC(=O)N/N=C2/C[C@@H](O)[C@@H](O)[C@@H]3[C@@H]4C(=O)N([C@@H](C)c5ccccc5)C(=O)[C@H]4CC[C@@H]23)cc1	-1.08% [at 11.4 µM] (inactive)	

Structure (SMILES)	activity change, negative = inhibition	Potency
CC(=O)Nc1nc(C)c(Cc2ccccc2)c(=O)[nH]1	7.09% (inactive)	
Cn1c(=O)c(-c2ccccc2)nc2cnc(N3CCNCC3)nc21		25.1 µM (active)
CCc1c(C)sc(NC(=O)c2ccc(Br)o2)c1C(=O)OC		31.6 µM (active)
C/C(Cl)=C\Cn1c(Nc2cccc(C)c2)nc2c1c(=O)n(C)c(=O)n2C	10.6% (inactive)	
Cc1noc(/C=C/N(C)C)c1S(=O)(=O)N1CCCC(C(=O)NCc2ccco2)C1 (centres undefined)	-2.89% (inactive)	
CCOC(=O)N1CCN(C(=O)c2n[nH]c(=O)c3ccccc23)CC1	0.0442% (inactive)	
C=C(C)Cn1c(SCC(=O)NCc2ccco2)nc2sc3c(c2c1=O)CCC3	4.01% (inactive)	
COC(=O)C1=C(C)N(C)C(C)=C(C(=O)OC)C1c1cccc(Br)c1	-5.98% (inactive)	
Nc1ncc(-c2cc3ccccc3oc2=O)s1	-2.43% (inactive)	
O=C(c1cnccn1)N1CCC[C@@]2(CCN(Cc3ccncc3)C2)C1	-0.839% (inactive)	
O=C(Oc1cc(OC(=O)c2ccccc2)c2c(c1)OC(c1ccc(OC(=O)c3ccccc3)c(OC(=O)c3ccccc3)c1)[C@@H](OC(=O)c1ccccc1)C2)c1ccccc1 (some centres undefined)	-0.411% (inactive)	
CCOc1ccc2[nH]c(=O)c(CN(CCCO)C(C)=O)cc2c1		31.6 µM (active)
O=C(Nc1nc(-c2ccncc2)cs1)C1COc2ccccc2O1 (centres undefined)		31.6 µM (active)
O=C(Cn1ccc(=O)[nH]c1=O)Nc1ccc(C(=O)O)c(O)c1	-0.357% [at 11.4 µM] (inactive)	
COc1ccccc1-c1nc(N2CCN(C)CC2)c2ccccc2n1	1.29% (inactive)	
FC(F)(F)c1nnc2sc(-c3ccco3)nn12	6.1% (inactive)	
CS(=O)(=O)N1CCC[C@@]2(CCN(c3ccncc3)C2)C1	-5.74% (inactive)	
CCOc1ccc(C(=O)Nc2cc(OC)ccc2OC)cc1	-11.3% (inactive)	
CC(C)C(N)C(=O)OCCOCn1cnc2c(=O)[nH]c(N)nc21 (centres undefined)	12.6% (inactive)	
CC(=O)N1CCN(CCN=CC2=C(O)CC(C)(C)CC2=O)CC1	0.82% (inactive)	
O=C(COC(=O)C12CC3CC(CC(C3)C1)C2)NCc1ccco1	-13.9% (inactive)	
CC(=O)c1c(C)n(-c2ccc(N(C)C)cc2)c2ccc(OCC(N)=O)cc12	-11.9% (inactive)	
CCOC(=O)N1CCC(NC(=O)c2cnn3ccccc23)CC1		31.6 µM (active)
COC(=O)C(C)Sc1ccc2nnc(-c3cccc(F)c3)n2n1 (centres undefined)		25.1 µM (active)
CCCCNc1nc2c(c(=O)[nH]c(=O)n2C)n1CCOc1ccccc1	9.4% (inactive)	

Structure (SMILES)	activity change, negative = inhibition	Potency
CC(C)Cn1c(CCC(=O)O)ccc1-c1cccs1		31.6 µM (active)
CCOC(=O)N1CCN(Cc2oc(CO)cc(=O)c2O)CC1	9.28% (inactive)	
CC1=C(C(=O)OCc2ccccc2)C(c2ccc(C(F)(F)F)cc2)NC(=O)N1CCCCCC(=O)O (centres undefined)	0.423% (inactive)	
CCOC(=O)c1cc2n(c1C)-c1ccccc1C2=O	3.78% (inactive)	
O=C(O)CS(=O)c1ccc2c3c(cccc13)C(=O)c1ccccc1-2 (centres undefined)	-2.63% [at 11.4 µM] (inactive)	
N#Cc1c(NC(=O)CCCN2C(=O)c3ccccc3C2=O)oc(-c2ccccc2)c1-c1ccccc1	5.71% (inactive)	
O=C(c1cc(-c2cccc(O)c2)on1)N1CCc2ccccc2C1	-24.6% (inactive)	
CO[C@H]1COC(=O)[C@H](Cc2ccccc2)NC(=O)C/C=C\[C@@H](C)[C@H](OC)COC(=O)C/C=C\[C@@H]1C	-5.43% [at 11.4 µM] (inactive)	
C=C[C@](C)(O)CCC1C(=C)CCC2[C@@](C)(CO)CCC[C@@]12C (some centres undefined)	-2.46% (inactive)	
O=S(=O)(c1ccccc1)N1CCC2(CC1)CN(Cc1nccs1)C2	6.63% (inactive)	
COC(=O)[C@H](C)[C@H]1C[C@]1(C)[C@H](NC(=O)OCc1ccccc1)c1ccccc1	-4.85% (inactive)	
Cn1nc(-c2ccc(Cl)cc2)c2cc(C(=O)NCc3ccco3)sc21		31.6 µM (active)
Oc1cc2c(cc1O)CN(C(=S)NCCc1ccc(Cl)cc1)CCC2		15.8 µM (active)
COCCNC(=O)C(c1ccc(C)o1)N(Cc1ccccc1)C(=O)Cn1nnc2ccccc21 (centres undefined)	8.67% (inactive)	
O=C(c1csnn1)N1CCC[C@@]2(CCN(Cc3nccs3)C2)C1	7.36% (inactive)	
COCCNCCOCCOc1cccc(OC)c1	4.86% (inactive)	
OCCCNCc1ccccn1	-1.43% [at 11.4 µM] (inactive)	
CCN(CC)c1ccc2oc(=O)c(C)nc2c1	-25.8% (inactive)	
Cn1c(CNC(=O)C(C)(C)C)nc2ccccc21	4.46% (inactive)	
COc1ccc(CCn2c(-c3ccco3)nc3nc4ccccc4nc32)cc1OC	-12.8% (inactive)	
CO/N=C(\C(=O)N[C@@H]1C(=O)N2C(C(=O)O)=C(COC(C)=O)CS[C@H]12)c1csc(N)n1 (stereo in doubt)	3.11% (inactive)	
Cc1cc(C)cc(OCc2nnc(SCC(=O)Nc3ccccc3)o2)c1	8.07% (inactive)	
O=C(O)c1ccc(NC(=O)C2CCCCC2)cc1	-7.75% (inactive)	
CC(C)C1=CC2=CC[C@@H]3[C@](C)(CO)CCC[C@]3(C)C2CC1 (some centres undefined)	9.63% (inactive)	

Source: PubChem BioAssay AID893 (National Center for Advancing Translational Sciences (NCATS), 2007)
